# Screening results deposited in PubChem by several laboratories.
# Rows were chosen to be rich in hits. Some 1.7% of all compounds tested hit in one or more screens of this group.
# Yp Topo-I inh – Yersinia pestis topoisomerase I inhibitors, primary screen, biochemical, cleavage product accumulation, plate reader, single point. 360,000 tested, 0.064% active. Y. pestis Topo-I cleavage product accumulation. activity, % at 10 µM; in the data active = activity above about 50%, passing the limit was not always enough
# PfHsp40 rescue – rescue of yeast from PfHsp40 toxicity, primary screen, S. cerevisiae, ATP luminescence | S. cerevisiae expressing PfHsp40, growth rescue | growth rescue, % at 12.5 µM | 340,000 tested, 0.68% active; in the data active = growth rescue above about 28%, passing the limit was not always enough;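 also: yeast W303a lacking pdr1 and pdr3 grown in galactose medium; growth measured after three days at 30 °C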
# PrPC TRFRET – inhibitors of human cell surface prion protein PrPC, primary screen, cell-based, TR-FRET. inhibition, % at 13.8 µM. AID 720596, 2013. Major prion protein (Homo sapiens), P04156. 370,000 tested, 0.43% active. TR-FRET read-out; in the data active = inhibition above about 24%; also: 0% = median of the test wells and 100% = reference compound wells
# BJeLR viability – MLPCN primary cell-based screen for lethality selective to Ras in HRASV12 cells | BJeLR (HRASV12) viability, CellTiter-Glo ATP luminescence, 48 h | inhibition, % (concentration not given with the values) | 300,000 tested, 0.17% active; in the data active = inhibition above about 50%
# PriA SSB inh – inhibitors of Klebsiella pneumoniae PriA binding to SSB C-terminal tail, primary screen, biochemical, AlphaScreen; PriA–SSB C-terminal tail interaction (Klebsiella pneumoniae); AlphaScreen SSBct-PriA binding, biotinylated peptide; inhibition, % at 33 µM; 430,000 tested, 0.6% active; AID 1272365, 2023; in the data active = inhibition mostly above about 37%, no sharp cut-off; inactive = mostly below about 20%;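 also: plate controls were negative control peptide for no effect and reference peptide for full effect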
# PrP 5UTR inh – inhibition of PrP 5' UTR reporter expression; cell-based PrP 5' UTR mRNA reporter, plate reader; inhibition, % (test concentration not listed); 340,000 tested, 0.35% active; in the data active = inhibition above about 52%; also: 0 = median of the neutral control wells
# PrPC TRFRET cf – confirmation of inhibitors of cell surface human prion protein, confirmation, cell-based, TR-FRET; 1,500 tested, 65% active; cell surface PrPC level; shares compounds with PrPC TRFRET; inhibition, % at 13.8 µM; in the data active = inhibition above about 25%
# LD9 cytotox – cytotoxicity in LD9 cells, cytotoxicity control for cell surface PrPc inhibitor project, cell-based, luminescence, high throughput; shares compounds with PrPC TRFRET; luminescence viability; inhibition, % at 13.8 µM; 1,500 tested, 29% active; in the data active = inhibition above about 9.5%
# * = called active by the depositor; . = no result shown.
SMILES,Yp Topo-I inh,PfHsp40 rescue,PrPC TRFRET,BJeLR viability,PriA SSB inh,PrP 5UTR inh,PrPC TRFRET cf,LD9 cytotox
Cc1ccc(-n2c(C)cc(C(=O)CSc3nncs3)c2C)cc1,-2,-2,39*,21,18,-52,34*,2
COC(=O)[C@]12C[C@H](CC(=O)N3CCCC3)C(=O)N(CCC3=CCCCC3)C1=C[C@H](C(C)C)O[C@@H]2C1CC1,.,.,28*,.,.,.,31*,-3
Cc1ccc(-c2c(CC(=O)O)c(C)nc3sc4c(c23)CCCC4)cc1,19,5,36*,0,1,-17,44*,-4
COc1cc2c(cc1OC)C(COc1ccc([N+](=O)[O-])cc1)N(C(=O)/C=C/c1ccco1)CC2 (stereo not given),.,.,.,.,23,.,.,.
COc1ccc(Cl)cc1C(=O)Nc1cccc(-c2ccc3nncn3n2)c1,0,0,83*,-5,-2,-2,88*,3
CCOc1ccc2c(c1)C(C)=CC(C)(C)N2S(=O)(=O)c1ccc(NC(C)=O)cc1,32,1,24*,50,8,78*,12,16*
CCCN1CCCc2cc(CCNC(=O)C(=O)Nc3ccc(OC)cc3OC)ccc21,.,.,.,.,36,.,.,.
CCOc1ccc(C2SCC(=O)Nc3c2c(=O)[nH]n3C2CCCCCC2)cc1 (stereo not given),11,9,51*,4,-6,-10,5,-3
CCCCc1c(Cc2cccc(F)c2)ncn1CCc1ccccc1OC,.,.,27*,.,.,.,19,17*
CC1(Cc2ccc(Cl)cc2)C(=O)Nc2ccc(S(=O)(=O)NC3CCCCC3)cc21 (stereo not given),3,.,11,.,.,.,.,.
CSc1ccc(Cn2nnc(C(=O)NCc3ccccc3)c2N)cc1,13,1,0,-5,-11,-30,.,.
CCC(=O)NC(c1cccs1)c1ccc2cccnc2c1O (stereo not given),7,1,20,19,33,30,.,.
O=C(CSc1nc2c(c(=O)n1-c1ccc([N+](=O)[O-])cc1)SCC2)Nc1ccc2c(c1)OCCO2,.,.,.,.,4,.,.,.
O=C(O)CC(NC(=O)C1c2ccccc2Oc2ccccc21)c1ccc(OC2CCCC2)cc1 (stereo not given),18,0,14,7,-6,-1,.,.
CC1=C(C)[N+](=O)C2(O)CCCCC2(C)N1[O-] (stereo not given),1,-1,36*,13,-8,-15,4,-4
CC(C)c1nc(SCC(=O)Nc2nccs2)c2ccccc2n1,-7,0,51*,-10,-6,5,90*,-4
Cc1cc2ncc(NC(=O)Cc3ccc(F)cc3)cn2n1,.,.,.,.,-12,.,.,.
CCCCCCC(=O)O,1,-1,3,.,-15,-3,.,.
Cc1nn(-c2ccccc2)c(Cl)c1C1C(C#N)=C(N)Oc2c1c(=O)oc1ccccc21 (stereo not given),9,0,36*,3,-3,-17,10,3
CCOC(=O)CSc1nc(C2CC2)nc2ccccc12,4,1,25*,-2,-2,-10,43*,-3
NS(=O)(=O)c1ccc(CCNC(=O)c2cc(-c3ccccn3)nc3ccc(Br)cc23)cc1,8,.,29*,-3,-31,-36,48*,21*
COc1cccc(N2CC(O)=C(c3nc4ccccc4s3)C2=N)c1,1,-1,92*,6,4,-43,88*,8
NC(=NOCc1ccc([N+](=O)[O-])cc1)c1ccncc1,.,.,.,.,2,.,.,.
Cn1cccc1C(CNC(=O)C(=O)NC1CC1)N1CCc2ccccc2C1 (stereo not given),.,.,.,.,-14,.,.,.
COC(=O)OCC12CCC(O1)C1(C)C(=O)OCC21 (stereo not given),-2,0,0,-1,-11,-30,.,.
SMILES,Yp Topo-I inh,PfHsp40 rescue,PrPC TRFRET,BJeLR viability,PriA SSB inh,PrP 5UTR inh,PrPC TRFRET cf,LD9 cytotox
COc1cccc2sc(Nc3nnc(-c4ccccc4Cl)o3)nc12,32,3,9,20,-8,-108,.,.
Cc1ccc(NC(=O)c2nc(S(=O)(=O)Cc3ccccc3)ncc2Cl)cc1,-5,1,84*,31,2,-5,56*,92*
CC(Sc1cnc2ccccc2n1)C(=O)O (stereo not given),1,-2,39*,3,-6,-7,47*,0
O=S(=O)(c1ccc(NC(=S)N/N=C/c2ccc(O)c(O)c2)cc1)N1CCOCC1,-10,1,-1,11,.,-7,.,.
CC(=O)CSc1ncnc2sc3c(c12)CCCC3,-9,3,30*,7,-20,-14,20,-10
CC(NC(=O)c1sc2ccccc2c1Cl)C1CCCO1 (stereo not given),-13,0,38*,3,-18,-56,44*,-4
Nc1nc(-c2ccco2)c(-c2ccco2)s1,5,0,-4,-7,-2,-12,.,.
CC1CCN(S(=O)(=O)c2ccc3c(c2)C(=NO)c2cc(S(=O)(=O)N4CCC(C)CC4)ccc2-3)CC1,1,0,-3,.,-21,15,.,.
CCOC(=O)CSc1nc(C(C)(C)C)nc2ccccc12,18,-1,32*,6,-15,8,58*,1
O=C(Cc1csc(NC(=O)Nc2cccc(Cl)c2)n1)NCCc1c[nH]c2ccccc12,.,.,.,.,-5,.,.,.
COc1ccc(OCC(=O)Nc2nc3c(s2)CCCC3)cc1,2,8,5,1,9,-9,.,.
COC(=O)C1=CC(=O)C=C(OC)[C@@]12Oc1cc(C)cc(OC)c1C2=O,.,.,59*,.,.,.,1,98*
N/C(=N\OC(=O)COc1ccc2ccccc2c1Br)c1ccccn1,-2,0,59*,5,.,-31,84*,-2
CCOC(=O)Cc1csc(NC(=O)COc2ccc(Cl)cc2)n1,.,.,.,.,-14,.,.,.
COc1ccc(-c2cc3c(SCc4ccccc4)nccn3n2)cc1,.,.,.,.,0,.,.,.
CCOC(=O)c1c(C)[nH]c(N=Nc2ccc(C)cc2C)c1C,-10,0,-9,3,-5,-58,.,.
O=C1C(=O)c2ccccc2-c2ccccc21,-3,-3,27*,100*,14,-46,65*,99*
COc1ccc(-c2csc(NC(CO)c3nc4ccccc4n3Cc3ccc(C)cc3)n2)cc1 (stereo not given),12,-1,4,-5,13,-12,.,.
